Data as given in the OligoGym collection.

Target: PRSS27
Assay: pooled miR-30 sensor sort-seq; sequence = guide strand
Conditions: shRNA
Also: reference of the scale not given here.

Sequence	sensor-assay potency score (higher = more potent)
TCATTCTTGATGGTTTTGGGTT	-0.872
TACAGGGACGTCTCAGAGGTGT	-0.7
TTTGCTGTAGAGCAGGTTGCAC	-0.973
TTGGTAGCCAAACTCGGTGTCT	-0.152
AAACTCGGTGTCTTTGCTGTAG	-0.247
TTGCTGTAGAGCAGGTTGCACT	-1.36
TAATTGGTGAAGGGCACTGGTG	-1.57
TAGAGCAGGTTGCACTTGGGTG	-0.65
TGACACGGATGTAGACACCTGG	-0.413
ATACATAGCGTGTGGTCCCGGC	-0.586

Target: PRSS35
Assay: as above
Conditions: shRNA

Sequence	sensor-assay potency score (higher = more potent)
TTGGATTCGTCGGACACACTGC	-0.732
TTCCTCATCTTCAACAACCCTA	0.185
TCACATTTAATACACAACCAGC	-0.906
TAATACACAACCAGCATCCTAT	-0.461
AAATCTTGAACTTTCACCCTGG	0.84
TTGAGTCGGCTCAAGAACCAAA	-0.83
TTACCATCATCTTAGCATCTGC	-0.234
TTTCTTTTTGTGAGCACGCTTC	-0.433
TTGTCCAAGATGCTGAACCTGC	-0.668
TAACTTTCTGTCTCTATTCTGA	-0.225
TAGAACAAACTATTTCTCCCAT	0.0739
TACACCTGTCTCTTTCTCCTAA	-0.12
